The record followed here is ChEMBL document CHEMBL3988442, “University of Dundee, Small-Polar-MMV Screening Library” (2021).

The test relates to Leishmania donovani. The test is described as follows: Leishmania intramacrophage assay. In kind it is functional, organism-based. More on the design: scale not given: in the data most compounds retested in dose-response had high values.

Out of some 69,000 compounds screened, about 1,000 (1.4%) showed an effect of 50% or more. The sample holds strong results, similar compounds and a random draw of the others, so the mix is not that of the screen.

Take `Cc1ccc(CN2CCN(Cc3nccn3C)[C@H]3CS(=O)(=O)C[C@H]32)o1`: the “Percent Effect” value (30.3 µM, […]) is reported as 16.96%. In the case of `CC(C)n1cc(N2Cc3nc(N4CCOCC4)ncc3C2=O)cn1`, the “Percent Effect” value (30.3 µM, […]) is listed as 32.93%. As to `CCn1cc(N2Cc3nc(N4CCOCC4)ncc3C2=O)cn1`, the “Percent Effect” value (30 µM, 30.03 µM) is listed as -6.754%. In the case of `Cn1cc(N2Cc3nc(N4CCOCC4)ncc3C2=O)cn1`, the “Percent Effect” value (30.3 µM, […]) is 59.37%. Still for that read-out and setting: with `CN(C)Cc1ccc(C(N)=O)cc1NC(=O)c1cccc(C#N)c1` the figure was 0.5381%. Turning to `CC(=O)N1CCC(Cc2cccc(-c3ccnn3C)n2)CC1`, where the note is “30.3 µM, […]”, the “Percent Effect” value was found to be 7.143%. Same read-out and setting: with `CN(CCNC(=O)Nc1cnn(C)c1)Cc1ccc(F)cc1` the figure was -44.73%; with `CN(CCNC(=O)Nc1ccn(C)n1)Cc1ccc(F)cc1`, -20.54%. On the same count and under the same terms, the result for `CN(CCNC(=O)Nc1nccs1)Cc1ccc(F)cc1` reads 53.32%.

Consider `CCSCc1cccc(NC2CCN(C)C2=O)c1` (stereo not given), for which the “Percent Effect” value (30.3 µM, […]) is -1.156%. On the same count and under the same terms, with `COCCCN(C)c1cc(C(F)(F)F)nc(-c2cccnc2)n1` the figure was 1.301%. On to `Cl.c1ccc(-c2ccc(C3CNCCO3)nc2)cc1` (stereo not given), for which the “Percent Effect” value (30 µM, 30.03 µM) turned out to be 21.61%. Take `CCNC(=O)N(Cc1ccoc1)C1CCCCC1`: under “30.3 µM, […]”, the “Percent Effect” value was -8.85%. The same measure, in the same setting: with `COc1cc(CSc2nnc(N)n2C2CC2)ccc1SC` the figure was 3.668%; with `CC(C)(C)c1ncc(C(=O)N2CCC(N3CCSCC3)CC2)c(O)n1`, -1.593%; with `Cc1ccc(CC(=O)NCC(Cc2ccc(F)cc2)C(N)=O)cn1` (stereo not given), 53.64%. On to `NC(=O)C(CNC(=O)Cc1ccc(F)cc1)Cc1ccc(F)cc1` (stereo not given), for which, for the setting “30 µM, 30.03 µM”, the “Percent Effect” value was 16.98%.

On to `NC(=O)C(CNC(=O)Cc1ccsc1)Cc1ccc(F)cc1` (stereo not given), for which, for the setting “30.3 µM, […]”, the “Percent Effect” value turned out to be 32.76%. Same read-out and setting: with `CSc1ncnc(NCc2cccs2)c1C#N` the figure was 10.2%. As for `COCCCN1Cc2cccc(NC(=O)c3ccccc3C)c2C1`, the “Percent Effect” value (30.3 µM, […]) is given as -0.887%.

Regarding `O=C(NCc1ccco1)[C@H]1CC[C@@H]2[C@@H](CCN2Cc2nccs2)O1.O=C(O)C(F)(F)F`, the “Percent Effect” value (30.3 µM, […]) is recorded as -4.08%. Take `COCC[C@]1(O)CCN(Cc2nc(C(C)C)cs2)C[C@H]1C`: for the setting “30.3 µM, […]”, the “Percent Effect” value is on record as -0.9404%. As to `COCCN(Cc1sccc1C)Cc1nccn1CCOC`, the “Percent Effect” value (30.3 µM, […]) is 16.06%. With `COCCN(Cc1ccccn1)Cc1sccc1C`, the “Percent Effect” value (30.3 µM, […]) stood at 0.646%. Still for that read-out and setting: the result for `COCCn1ccnc1CN(Cc1ccccn1)Cc1sccc1C` reads 60.02%; that for `CN(CC(=O)Nc1cnn(-c2ccccc2S(C)(=O)=O)c1)C1CC1`, 52.47%; that for `CC(C)(C)CC(=O)Nc1cnn(-c2ccccc2S(C)(=O)=O)c1`, 13.51%.

As for `CS(=O)(=O)c1ccccc1-n1cc(NC(=O)CC2C=CCC2)cn1` (stereo not given), the “Percent Effect” value (30.3 µM, […]) was determined as 4.466%. On the same count and under the same terms, with `CC(C)c1cc(=O)[nH]c(-c2ccccc2CN2CCCCCC2)n1` the figure was 1.494%. Consider `CCCc1nc2c(c(C)c(C)n2Cc2ccccn2)c(N)c1CC`, for which, for the setting “30.3 µM, […]”, the “Percent Effect” value came to 98.46%.

Regarding `Cc1c(C)n(Cc2ccncc2)c2nc3c(c(N)c12)CCCC3`, where the note is “30.3 µM, […]”, the “Percent Effect” value turned out to be 9.739%. Take `CCCc1nc2c(c(C)c(C)n2Cc2cccnc2)c(N)c1CC`: the “Percent Effect” value (30.3 µM, […]) came out at 64.41%.

Regarding `CCCc1nc2c(c(C)c(C)n2Cc2ccncc2)c(N)c1CC`, the “Percent Effect” value (30.3 µM, […]) was found to be 13.89%. On the same count and under the same terms, the result for `CCc1nc2c(c(C)c(C)n2Cc2cccnc2)c(N)c1C` reads 13.69%. Turning to `Cc1c(C)n(Cc2ccccn2)c2nc3c(c(N)c12)CCCC3`, the “Percent Effect” value (30 µM, 30.03 µM) is -5.276%. Turning to `O=C(Cc1ccon1)N1CCN(c2ccc(F)cc2Cl)CC1`, under “30.3 µM, […]”, the “Percent Effect” value is 4.988%. For `CNC(=O)c1cnn2c(C3CCCN3C)ccnc12` (stereo not given), the “Percent Effect” value (30.3 µM, […]) is on record as -0.3512%. Regarding `CCN1CCC2(CCN(c3ncccn3)CC2)C1=O.O=C(O)C(F)(F)F`, the “Percent Effect” value (30.3 µM, […]) is given as -8.891%. Still for that read-out and setting: with `Cc1cc(C(=O)NCC(C)C)nn1C` the figure was 3.079%; with `Cc1ccc(F)c(OC2CCCN(c3cnn(C)c3)C2=O)c1` (stereo not given), 1.572%. As for `CN(Cc1nccn1C)S(=O)(=O)Cc1cccc(C#N)c1`, the “Percent Effect” value (30.3 µM, […]) came to 3.121%. Consider `Cc1c[nH]c(C2CCCN(Cc3ccccc3C(=O)O)C2)n1.O=CO` (stereo not given), for which the “Percent Effect” value (30.3 µM, […]) is recorded as -7.994%. On to `CC(=O)N1CCCN(C(=O)NCCNc2cnccn2)CC1`, for which the “Percent Effect” value (30 µM) was 10.17%. For the compound `Cc1cccc(CN2C[C@@H]3OCCN(c4ccnc(N(C)C)n4)[C@@H]3C2)c1.O=C(O)C(F)(F)F`, the “Percent Effect” value (30.3 µM, […]) is -2.723%. Take `CCc1ccc(CN2C[C@@H]3OCCN(c4ccnc(N(C)C)n4)[C@@H]3C2)o1.O=C(O)C(F)(F)F`: the “Percent Effect” value (30 µM, 30.03 µM) stood at 55.16%. Take `CN(C)c1nccc(N2CCO[C@H]3CN(Cc4nccn4C)C[C@H]32)n1.O=C(O)C(F)(F)F`: the “Percent Effect” value (30.3 µM, […]) was found to be 22.89%. On the same count and under the same terms, the result for `CCc1cc(CNC(=O)C2CCCN(C(=O)NCC(C)C)C2)[nH]n1` (stereo not given) reads -11.81%; that for `CCn1nc2c(cc1=O)CN(Cc1coc(-c3ccccc3)n1)CC2`, 51.53%. Regarding `Cc1ccc(-c2nc(CN3CCc4nn(C)c(=O)cc4C3)co2)cc1`, the “Percent Effect” value (30 µM, 30.03 µM) is 21.01%. As for `Cn1nc2c(cc1=O)CN(Cc1coc(-c3ccccc3)n1)CC2`, for the setting “30.3 µM, […]”, the “Percent Effect” value is reported as 18.82%.
